Source: PubChem BioAssay AID1159580 (chemical genetic matrix, 2015)
Several values for one entry are separate records, joined by “and”; a condition that tells them apart may be missing. Identical values can stand only once. The whole screen tested about 5,500 compounds, of which about 2,000 (36%) were called active. Inconclusive results (about 18%) are left out. Cut-off read from the data, not from the text of the source: active = normalized growth mostly below about 0.91 (no sharp cut-off); inconclusive = no clear call, values can overlap the other calls; inactive = mostly above about 0.92. The list shows a part of the results.

Assay: chemical genetic growth profiling, strain panel (AID 1159580);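 note: tested at 20 µM; growth read once vehicle control cultures reached saturation at 30 °C; 1 = growth at the plate median or of vehicle wells; lower values mean less growth of the strain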
Settings: S. cerevisiae deletion strains, growth OD

Measured: normalized growth

COc1ccc2c(=O)c(CC(=O)O)coc2c1
inactive: locus YAL021C, strain ccr4, stronger effect = lower value 1.01 | locus YAL026C, strain drs2, stronger effect = lower value 0.984 | locus YAL030W, strain snc1, stronger effect = lower value 0.983 | locus YBL061C, strain skt5, stronger effect = lower value 0.989 | locus YBR009C, strain hhf1, stronger effect = lower value 0.987 | locus YBR021W, strain FUR4, stronger effect = lower value 1.02 | locus YBR023C, strain chs3, stronger effect = lower value 0.999 | locus YBR171W, strain sec66, stronger effect = lower value 0.956 | locus YBR229C, strain ROT2, stronger effect = lower value 1 | locus YBR231C, strain swc5, stronger effect = lower value 0.972 | locus YBR279W, strain paf1, stronger effect = lower value 0.997 | locus YCL011C, strain gbp2, stronger effect = lower value 0.995 | locus YCL016C, strain dcc1, stronger effect = lower value 1.04 | locus YCL029C, strain bik1, stronger effect = lower value 1 | locus YCL061C, strain MRC1, stronger effect = lower value 1 | locus YCL069W, strain vba3, stronger effect = lower value 0.975 | locus YCR088W, strain abp1, stronger effect = lower value 0.971 | locus YDL005C, strain med2, stronger effect = lower value 0.985 | locus YDL035C, strain GPR1, stronger effect = lower value 1.03 | locus YDL040C, strain nat1, stronger effect = lower value 0.979 | locus YDL074C, strain BRE1, stronger effect = lower value 1.05 | locus YDL101C, strain DUN1, stronger effect = lower value 0.987 | locus YDL134C, strain PPH21, stronger effect = lower value 1.01 | locus YDL185W, strain tfp1, stronger effect = lower value 0.984 | locus YDL192W, strain arf1, stronger effect = lower value 1.01 | locus YDR001C, strain nth1, stronger effect = lower value 0.995 | locus YDR069C, strain doa4, stronger effect = lower value 0.953 | locus YDR101C, strain arx1, stronger effect = lower value 1.04 | locus YDR137W, strain rgp1, stronger effect = lower value 1 | locus YDR159W, strain sac3, stronger effect = lower value 0.926 | locus YDR162C, strain NBP2, stronger effect = lower value 1.05 | locus YDR195W, strain ref2 0.964 | locus YDR297W, strain sur2, stronger effect = lower value 0.965 | locus YDR318W, strain mcm21, stronger effect = lower value 0.991 | locus YDR334W, strain swr1, stronger effect = lower value 0.968 | locus YDR335W, strain msn5, stronger effect = lower value 0.987 | locus YDR388W, stronger effect = lower value 1 | locus YDR392W, strain spt3, stronger effect = lower value 0.939 | locus YDR502C, strain sam2, stronger effect = lower value 0.991 | locus YEL003W, strain gim4, stronger effect = lower value 0.98 | locus YEL037C, strain rad23, stronger effect = lower value 0.977 | locus YEL061C, strain CIN8 (second series), stronger effect = lower value 0.973 | locus YEL061C, strain CIN8, stronger effect = lower value 1.01 | locus YER015W, strain faa2, stronger effect = lower value 0.976 | locus YER016W, strain bim1, stronger effect = lower value 0.986 | locus YER110C, stronger effect = lower value 0.976 | locus YER111C, strain swi4, stronger effect = lower value 0.981 | locus YER155C, strain BEM2 (second series), stronger effect = lower value 0.981 | locus YER155C, strain BEM2, stronger effect = lower value 0.989 | locus YER167W, strain BCK2, stronger effect = lower value 1.01 | locus YFR010W, strain ubp6, stronger effect = lower value 0.969 | locus YGL078C, strain dbp3, stronger effect = lower value 0.96 | locus YGL086W, strain mad1, stronger effect = lower value 1.02 | locus YGL167C, strain pmr1, stronger effect = lower value 0.992 | locus YGL173C, strain kem1, stronger effect = lower value 0.982 | locus YGL227W, strain vid30, stronger effect = lower value 0.984 | locus YGL240W, strain doc1, stronger effect = lower value 0.951 | locus YGL248W, strain PDE1, stronger effect = lower value 1.01 | locus YGL253W, strain hxk2, stronger effect = lower value 0.961 | locus YGR078C, strain PAC10, stronger effect = lower value 1.01 | locus YGR135W, strain pre9, stronger effect = lower value 0.949 | locus YGR252W, strain gcn5, stronger effect = lower value 0.987 | locus YHR013C, strain ard1, stronger effect = lower value 1.02 | locus YHR027C, strain rpn1, stronger effect = lower value 0.969 | locus YHR030C, strain SLT2, stronger effect = lower value 1.01 | locus YHR079C, strain IRE1 (second series), stronger effect = lower value 0.984 | locus YHR079C, strain IRE1, stronger effect = lower value 0.991 | locus YHR094C, strain hxt1, stronger effect = lower value 0.983 | locus YHR129C, strain ARP1, stronger effect = lower value 1 | locus YHR142W, strain chs7, stronger effect = lower value 0.995 | locus YHR200W, strain rpn10, stronger effect = lower value 1.01 | locus YIL066C, strain RNR3, stronger effect = lower value 1 | locus YIL073C, strain SPO22, stronger effect = lower value 0.974 | locus YIL125W, strain kgd1, stronger effect = lower value 1 | locus YIR030C, strain dcg1, stronger effect = lower value 1 | locus YJL092W, strain hpr5, stronger effect = lower value 0.974 | locus YJL095W, strain BCK1 (second series), stronger effect = lower value 0.962 | locus YJL095W, strain BCK1, stronger effect = lower value 1.01 and 1.02 | locus YJL115W, strain asf1, stronger effect = lower value 0.984 | locus YJL129C, strain trk1, stronger effect = lower value 0.996 | locus YJL134W, strain LCB3, stronger effect = lower value 0.999 | locus YJL154C, strain vps35, stronger effect = lower value 0.987 | locus YJL164C, strain tpk1, stronger effect = lower value 1.01 | locus YJL166W, strain qcr8, stronger effect = lower value 0.973 | locus YJL168C, strain set2, stronger effect = lower value 0.987 | locus YJL187C, strain SWE1 (second series), stronger effect = lower value 0.993 | locus YJL187C, strain SWE1, stronger effect = lower value 0.977 | locus YJR043C, strain POL32, stronger effect = lower value 1.05
